Results published in PubChem BioAssay AID618 (Sanford-Burnham Center for Chemical Genomics, 2007).
The whole screen tested about 87,000 compounds, of which about 540 (0.62%) were called active. The rule behind the calls is not given here. What follows is part of a selection rich in actives, with near analogues and random picks from the rest. A call without a number means that no potency is given here. Potency and affinity values are given separately.

Assay: inhibitors of MT1-MMP promoter transcription, cell-based, luciferase reporter, luminescence (AID 618);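 note: actives suppress MT1-MMP promoter-driven transcription so potencies describe inhibitors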
Conditions: MT1-MMP promoter luciferase reporter cells

| SMILES | outcome |
| --- | --- |
| Cc1ccc(C(C)C)c(OCCN)c1 | inactive |
| CC(=O)Nc1ccc(N/C=C/C(=O)c2ccco2)cc1 | inactive |
| c1ccc(-c2noc(-c3ccc4ccccc4c3)n2)cc1 | active |
| Cc1cccc2cc3c(N)c(C(=O)N4CCOCC4)sc3nc12 | inactive |
| O=C(OCn1ncc(Br)c(Br)c1=O)c1ccc(F)cc1 | active |
| Cc1ccc(NC(=O)CN(C)C(=O)CSc2nc3ccccc3c(=O)n2Cc2ccco2)cc1 | inactive |
| CCOC(=O)c1sc(Nc2ccc(C)cc2C)nc1C | inactive |
| Brc1ccc2nc(CSc3ncn[nH]3)cn2c1 | inactive |
| COc1ccc(CCNc2oc(-c3ccco3)nc2C#N)cc1 | inactive |
| O=C(NCC1CCCCC1)C1CCN(C(=O)NC2CCCCC2)CC1 | inactive |
| Cc1ccc(C)c(OCCCC(=O)O)c1 | inactive |
| COc1ccccc1-c1nnc2n1N=C(c1ccc(O)c(O)c1)CS2 | inactive |
| CCCCC(CC)CNC(=O)C1CCCN(S(=O)(=O)c2cnc[nH]2)C1 (stereo unspecified) | inactive |
| CCOC(=O)c1cccc(NC(=O)c2cccnc2)c1 | inactive |
| CCn1c(-c2ccco2)nc2ccccc21 | inactive |
| O=C(Nc1nnc(-c2ccco2)s1)c1ccccc1 | inactive |
| CCCOc1ccccc1C1CC(=O)Nc2cc3c(cc21)OCCO3 (stereo unspecified) | inactive |
| CC(=O)Nc1ccc2nc(-c3ccccn3)[nH]c2c1 | inactive |
| O=S(=O)(Nc1cccc2c1ccc1cccn12)c1cccs1 | inactive |
| Cc1cc(NC(=O)CS(=O)(=O)c2cn(Cc3ccc(F)cc3)c3ccccc23)no1 | inactive |
| NCCCCCc1nnc(SCc2cccc(Cl)c2)o1 | inactive |

| SMILES | outcome |
| --- | --- |
| Clc1ccc2nc(N3CCCCC3)sc2c1 | inactive |
| O=C(Nc1ccc(O)cc1)C1CCCO1 (stereo unspecified) | inactive |
| Cc1ccc(C)c(NC(=O)CSc2nnc(-c3ccccc3)o2)c1 | inactive |
| COc1cccc2c1C(=O)c1c(O)c3c(c(O)c1C2=O)C[C@@](O)(C(C)=O)C[C@@H]3O[C@H]1C[C@H](N)[C@H](O)[C@H](C)O1 | active |
| CN(C)CC(=O)c1c[nH]c2ccccc12 | inactive |
| Cc1nn2cc(-c3ccccc3)nc2[nH]c1=O | inactive |
| Cc1cccc(C)c1Nc1nc2ccccc2o1 | inactive |
| CCCOc1ccc(-c2nnc(-c3ccncc3)o2)cc1 | inactive |
| COc1ncnc2sc(-c3ccccc3)cc12 | inactive |
| O=C(CC1CCS(=O)(=O)C1)NC1CCCCC1 (stereo unspecified) | inactive |
| CC(Oc1ccc(C(=O)NCCc2ccccc2)cc1)C(=O)O (stereo unspecified) | inactive |
| CCNS(=O)(=O)c1ccc(NC(=O)Cc2ccc(F)cc2)cc1 | inactive |
| CCn1nc(C)c(NC(=O)CCCSc2nc(-c3ccco3)cc(C(F)(F)F)n2)c1C | inactive |
| N#Cc1nc(-c2ccco2)oc1N1CCN(c2cccc(Cl)c2)CC1 | inactive |
| COc1ccc(-c2cn3cc(C)ccc3n2)cc1OC | inactive |
| CCOC(=O)c1cc(C)n(CCc2ccccc2)c1C | inactive |
| COc1ccccc1N1CCN(C(=O)C2c3ccccc3Oc3ccccc32)CC1 | active |
| CSCCOC(=O)c1[nH]c2c(c1C)C(=O)CC(c1ccco1)C2 (stereo unspecified) | active |
| O=C(Oc1ccc2ccccc2c1)c1ccccc1 | inactive |
| Cc1noc(C)c1CSc1nnc2n(-c3ccccc3)c(=O)c3ccccc3n12 | inactive |
| CC(=O)N(C(C)=O)C1=C(C#N)C2(CCCCC2)Cc2ccccc21 | inactive |

| SMILES | outcome |
| --- | --- |
| c1ccc(-c2nnc(-c3cccc(-c4nnc(-c5ccccc5)o4)c3)o2)cc1 | inactive |
| c1ccc(C2CC(c3ccccc3)n3ncnc3N2)cc1 (stereo unspecified) | inactive |
| COc1ccc2cc(C#N)c(SCC(=O)N3CCCC3)nc2c1 | inactive |
| CCCC(=O)Nc1nnc(-c2cccc(OCC)c2)s1 | inactive |
| Cc1cc(C(=O)Nc2nc3c(s2)CCCC3)no1 | inactive |
| CC(C)C(NS(=O)(=O)c1ccc(Br)s1)C(=O)O (stereo unspecified) | inactive |
| Nc1cccc2cnccc12 | inactive |
| CC(=O)Nc1ccc(C(=O)CSc2nnnn2C(C)C)cc1 | inactive |
| Cc1nn(C)cc1C=NCCOCc1ccccc1 | inactive |
| Cc1cc(/C=N/n2cnnc2)c(C)n1-c1ccc(OCc2ccc(Cl)cc2)cc1 | inactive |
| Cc1ccc(S(=O)(=O)N2CC3(C)CN(S(=O)(=O)c4ccc(C)cc4)CC(C)(C2)C3)cc1 | inactive |
| O=C(O)CNS(=O)(=O)c1cc(Cl)c(Cl)cc1Cl | inactive |
| Cc1ccc(S(=O)(=O)N(C)Cc2ccc(-c3nnc4n3CCC4)cc2)cc1 | inactive |
| Cc1nc(-c2cccc(N)c2)cs1 | inactive |
| O=C(COc1ccc(Cl)cc1Cl)Nc1ccccn1 | active |
| Cc1ccc2nc(C3CCN(C(=O)NCc4ccccc4)CC3)[nH]c2c1 | inactive |
| NC(=O)C1CCN(C(=O)c2cc3ccccn3n2)CC1 | inactive |
| Cc1c(C(=O)Nc2ccccn2)oc2ccccc12 | inactive |
| COc1cc(C2CC(=O)n3c(nc4ccccc43)S2)cc(OC)c1OC (stereo unspecified) | inactive |
